# Measured values reported in the supplement of paper PMC6555819.
# Assays:
# Test in all cases: PBM binding z-score (relative to random genomic background probes); higher = stronger binding; sequences stand for … in GC…GCGATTGACAGCGTAGAATGAAGG
# [1] = tested on: FXR:RXRa (NR concentration 270 nM, RXRa partner concentration 90 nM)
# In short: (§1)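 Random background probes are the reference for binding z-scores. These scores derive from regression-normalized fluorescence on custom Agilent 4×180K protein-binding microarrays incubated 1 h with ligand-free nuclear receptor dimers. Binding was detected with antibodies against each partner (one per run).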
# [2] = tested on: LXRa:RXRa (NR concentration 270 nM, RXRa partner concentration 90 nM)
# In short: as §1
# [3] = tested on: LXRa homodimer (NR concentration 270 nM)
# In short: as §1
# [4] = tested on: LXRb:RXRa (NR concentration 270 nM, RXRa partner concentration 90 nM)
# In short: as §1
# [5] = tested on: LXRb homodimer (NR concentration 270 nM)
# In short: as §1
# [6] = tested on: PPARa:RXRa (NR concentration 270 nM, RXRa partner concentration 90 nM)
# In short: as §1
# [7] = tested on: PPARg:RXRa (NR concentration 180 nM, RXRa partner concentration 90 nM)
# In short: as §1
# [8] = tested on: PPARg:RXRa 270nM:90nM, anti-RXR (NR concentration 270 nM, RXRa partner concentration 90 nM)
# In short: as §1
# [9] = tested on: PPARg:RXRa 30nM:10nM, anti-RXR (NR concentration 30 nM, RXRa partner concentration 10 nM)
# In short: as §1
# [10] = tested on: PPARg:RXRa 90nM:30nM, anti-RXR (NR concentration 90 nM, RXRa partner concentration 30 nM)
# In short: as §1
# [11] = tested on: PPARg:RXRa DBDmut IVT, anti-RXR (DBD mutation: RXRa K156A/R161A, NR concentration 270 nM, RXRa partner concentration 90 nM)
# In short: as §1
# [12] = tested on: PPARg:RXRa IVT, anti-PPARg (NR concentration 270 nM, RXRa partner concentration 90 nM)
# In short: as §1
# [13] = tested on: PPARg DBDmut:RXRa IVT, anti-PPARg (DBD mutation: PPARg1 K132A/R137A, NR concentration 270 nM, RXRa partner concentration 90 nM)
# In short: as §1
# [14] = tested on: PPARg DBDmut IVT, anti-PPARg (DBD mutation: PPARg1 K132A/R137A, NR concentration 270 nM)
# In short: as §1
# [15] = tested on: PPARg homodimer (NR concentration 180 nM)
# In short: as §1
# [16] = tested on: PXR:RXRa (NR concentration 270 nM, RXRa partner concentration 90 nM)
# In short: as §1
# [17] = tested on: PXR homodimer (NR concentration 270 nM)
# In short: as §1
# [18] = tested on: RARa:RXR (NR concentration 270 nM, RXRa partner concentration 90 nM)
# In short: as §1
# [19] = tested on: RARa homodimer (NR concentration 270 nM)
# In short: as §1
# [20] = tested on: RARb:RXRa (NR concentration 270 nM, RXRa partner concentration 90 nM)
# In short: as §1
Sequence,PBM binding z-score [1],PBM binding z-score [2],PBM binding z-score [3],PBM binding z-score [4],PBM binding z-score [5],PBM binding z-score [6],PBM binding z-score [7],PBM binding z-score [8],PBM binding z-score [9],PBM binding z-score [10],PBM binding z-score [11],PBM binding z-score [12],PBM binding z-score [13],PBM binding z-score [14],PBM binding z-score [15],PBM binding z-score [16],PBM binding z-score [17],PBM binding z-score [18],PBM binding z-score [19],PBM binding z-score [20]
TTACCAAGGAGAAAGGTCGTTGATGCACGCCTTG,1.02,1.35,0.0075,1.32,-0.338,2.37,2.36,4.03,2.56,3.74,0.0947,0.908,0.246,0.131,0.653,1.82,-0.00641,2.12,-0.114,1.5
GCATATAGGTAATACAAGGTGAAAGTGCGATTGT,1.29,2.52,0.475,0.725,-0.0302,2.26,1.96,2.57,1.04,2,3.95,3.56,1.03,1.01,0.954,0.734,0.452,1.35,0.831,0.52
TCTGCTAGGTCAGTTGGTGAGCTAACGAGCTGCC,0.898,0.467,-0.796,-0.0479,0.264,0.853,-0.0831,1.38,1.18,1.13,2.62,2.7,0.403,1.14,-0.166,-0.0879,-1.19,0.102,-1.25,3.16
CGTCCAAGGTCATAGCAGGTCAGTGAAGACAGAT,7.63,7.02,3.65,5.58,0.842,5.85,5.23,5.24,2.03,4.17,3.54,4.67,0.604,1.12,3.76,6.05,2.47,5.07,1.79,5.09
AGTCAAGGTTCACTAGGTAACGTAAGATTCAGCT,3.03,3.03,0.713,1.93,0.445,3.59,4.38,4.46,1.58,3.65,2.7,4.17,0.684,1.3,1.04,1.83,0.833,1.9,-0.0473,2.75
TCGAGTAGGTTAGGAGCATTCAGAATGGCGTCGA,-0.126,-0.0909,-0.756,-0.438,-1.39,0.24,0.0725,0.668,0.928,0.741,1.4,0.397,-0.907,-1.2,-0.371,-0.392,-0.58,-0.181,-0.978,0.0424
AGAATGAGGTTATTAAGATCAGTGAATTGCGGTC,1.66,1.74,0.236,1.27,0.0793,2.7,1.43,1.81,0.385,0.958,3.14,2.61,0.948,0.175,1.22,1.37,0.788,1.35,0.44,1.31
TTACCAAGGTGAGCTAAGGTCGTTGATCCAACTC,3.04,1.56,-0.466,0.977,-1.12,1.66,0.5,1.42,0.431,0.771,1.04,1.93,-0.698,-0.173,0.0568,4.6,0.308,2.41,-1.25,1.91
TCAGACAGGTGAAGGTAACCCAGGTACGCAGTCG,1.04,1.3,0.143,0.546,-0.122,1.45,0.909,2.04,3.53,2.77,2.61,2.16,0.501,-0.304,0.633,0.747,0.22,0.961,0.035,1.44
TCATATAGGTAAACAGGTGAAAGCCCGTAAGTTA,0.95,1.13,0.0822,0.763,-0.22,2.4,2.7,3.37,3.79,3.69,4.79,4.53,1.26,0.658,0.824,0.744,0.0524,1.07,1.58,0.738
TAGCCTAGGTCATTGGGCCAGTAGAGTACGCATC,3.86,3.33,0.509,2.17,-0.0447,3.92,3.68,3.97,0.744,2.76,2.83,3.89,-0.36,-0.247,0.811,1.57,-0.0607,2.13,-0.3,3.54
CCTACTGGGACACGAAAGGTCATTGATTCAGTGA,3.84,4.83,5.13,4.17,0.785,4.65,4.68,4.72,2.24,4.34,5.93,5.78,0.301,-0.131,2.99,4.91,2.47,4.98,1.59,4.06
CCTGCTACGTCATGGTCAGCTAATCTACAGTATG,-0.508,-0.217,-0.512,-0.505,-0.327,-0.4,0.216,-0.67,-0.17,-0.333,0.0597,-0.592,0.222,-0.835,-0.235,-0.16,-0.428,-0.116,-0.328,0.259
